# MBNL1-CUG inh = qHTS Assay for Inhibitors of MBNL1-poly(CUG) RNA binding. Muscleblind-like protein 1 (Homo sapiens), Q9NR56. TR-FRET MBNL1-His/biotin-(CUG)12 binding, 665/545 ratio. Potency, µM (series often up to 57.5 µM), for inactives: at the highest dose activity change, negative = inhibition, hits mostly inhibitors. 280,000 compounds, 0.036% hits; active = well fitted inhibition curve with a large enough effect in the signal ratio, with a control signal flat, not every such curve was filed as active; inconclusive = small, poorly fitted or top-dose-only effect, or effect the other way, or a change in a side signal; inactive = no such curve, though single readings can be large or run the other way; the % refers to the signal ratio; also: potency is read from the fitted curve at half-maximal effect; % is scaled to controls: 0 for no effect and ±100 for the full control effect
#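 His-tagged MBNL1 binding to biotinylated (CUG)12 RNA was measured by TR-FRET using terbium anti-His antibody (0.055 ng/ul final) and streptavidin-XL665 (5 nM final). Compounds were titrated 92 nM to 58 uM; 60 min at room temperature.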
# TRPV1 potentiator = HTS Assay for Compounds that Act as Potentiators of the Vanilloid Receptor 1 | potentiation, % at 8.33 µM | Transient receptor potential cation channel subfamily V member 1 (Homo sapiens), Q8NER1 | 320,000 compounds, 0.02% hits | TRPV1-expressing cells, Fluo-8 calcium influx, capsaicin EC20 potentiation; in the data active = potentiation above about 80%; inconclusive = between about 30% and that limit; also: 0% is about no effect
#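 Fluo-8 calcium influx in TRPV1-expressing cells, kinetic read (ex 480/em 520 nm). Compound added and read 3 min for agonist activity, followed by capsaicin at EC20 final and 2 min further read for enhancement.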
# KCNH2 WT inh = qHTS for Inhibitors of KCHN2 3.1: Wildtype qHTS; Voltage-gated inwardly rectifying potassium channel KCNH2 (Homo sapiens), Q12809; U2OS, BacMam KCNH2, thallium flux FluxOr; hits give low values; activity change, % at 1.84 µM; 340,000 compounds, 0.37% hits; AID 720551, 2013;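 active = maximum activity change below -70%; inconclusive = maximum activity change between -70% and -50%; inactive = maximum activity change above -50%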; also: % is scaled to controls: 0 for no effect and ±100 for the full control effect
#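 U2OS cells were transduced with wild-type KCNH2 virus (2.03 x 10^8 / mL) for 4 h at room temperature, then cultured overnight at 37 C. Thallium flux was read with FluxOr dye. Rate constants were normalized to DMSO controls.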
# KCNH2 3.1 inh = qHTS for Inhibitors of KCHN2 3.1: Mutant qHTS | U2OS KCNH2 3.1, thallium flux FluxOr; hits give low values | 340,000 compounds, 0.95% hits | activity change, % (tested at about 1.8 µM) | Potassium voltage-gated channel subfamily H member 2, brain isoform KCNH2 3.1 (human);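 active = maximum activity change below -70%; inconclusive = maximum activity change from -70% to -50%; inactive = maximum activity change above -50%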;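 also: thallium influx rate constant from kinetic fluorescence after stimulation buffer; % is scaled to controls: 0 for no effect and ±100 for the full control effect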
#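 Thallium flux via FluxOr fluorescence (Red40 quencher, 45 min loading) in U2OS cells virally expressing the KCNH2 3.1 isoform (1.77 x 10^8 /mL virus, overnight at 37 C). Rate constants from 2-min kinetic reads post-stimulation, normalised to positive and negative controls.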
# TRPV1 ag = HTS Assay for Compounds that Act as Agonists of the Vanilloid Receptor 1 | Transient receptor potential cation channel subfamily V member 1 (Homo sapiens), Q8NER1 | TRPV1-expressing cells, Fluo-8 calcium influx, agonist mode | activation, % at 8.33 µM | 320,000 compounds, 0.19% hits; in the data active = activation above about 80%; inconclusive = between about 30% and that limit; also: 0% is about no effect
#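 Fluo-8 calcium influx in TRPV1-expressing cells, kinetic read (ex 480/em 520 nm). Compound added and read 3 min for agonist activity, followed by capsaicin at EC20 final and 2 min further read for enhancement.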
# An asterisk follows results filed as active; ? = inconclusive; / = not tested or not shown. Hits are enriched below; roughly 1.3% of the tested compounds scored in any of these assays.
SMILES,MBNL1-CUG inh,TRPV1 potentiator,KCNH2 WT inh,KCNH2 3.1 inh,TRPV1 ag
CCN1CCN(CCCN(Cc2ccco2)C(=S)Nc2cccc(Cl)c2C)CC1,-2%,7,18,-32,1
CN(C)CCCN(C(=O)c1ccc2c(c1)CCCC2)c1nc2ccc(F)cc2s1,-14%,-3,?,-72*,3
CC(C)(C)c1ccc2c(c1)OC(C(=O)N/N=C\c1ccc[nH]1)CO2 (configuration not stated),5%,9,-18,10,?
CCOC(=O)c1c(C)nc2sccn12,-9%,8,12,-95*,-3
CC(=O)N(C)/C=C1\Sc2ccccc2C1=O,-4%,-11,6,-8,-1
CC(=O)c1cccc(CN2CCC(C(=O)Nc3ccc(-c4cccc(C)c4)cc3)CC2)c1,-2%,3,-13,-101*,-3
O=C(NCCCc1ccccc1)c1ccc(CS(=O)Cc2ccc(Cl)cc2)o1 (configuration not stated),-1%,5,-44,-85*,1
CCOc1ccc2ncc(C(=O)c3ccc(OC)cc3)c(N3CCN(CC)CC3)c2c1,8%,6,?,-75*,10
Nn1c(SCc2cccc(Br)c2)nnc1-c1cccnc1,2%,7,-1,-99*,1
COc1cccc(C(=O)O)c1OS(=O)(=O)c1ccc(C)cc1,/,/,1,22,/
Cc1ccc(C2CCN(C(=O)Nc3ccc(F)cc3)C2)cc1 (configuration not stated),1%,1,3,16,83*
CCCN(CC(=O)Nc1ccc(C(N)=O)cc1)CC(=O)Nc1ccc(F)c(F)c1F,-6%,-2,-1,1,-3
Cc1c2cc(O)c(=O)cc-2oc2cc(O)c(O)cc12,?,-3,59,4,0
O=C(c1ccc(Cl)cc1)N1CCC(O)(CSc2ccc(Cl)cc2)CC1,-3%,/,-28,-89*,/
O=C(Cc1ccccc1)Nc1ccccc1N1CCN(c2ccccc2)CC1,2%,-16,0,-70*,?
Cc1ccnc(NC(=O)CNC(=O)c2ccccc2Br)c1,-2%,5,-71*,-1,0
c1cncc(C2SCCCS2)c1,/,/,-17,-30,/
CCCCN(C(=O)CCCc1nc2ccccc2s1)c1c(N)n(CC(C)C)c(=O)[nH]c1=O,/,-5,9,17,0
CCCC(=O)N1CCN(c2ccc([N+](=O)[O-])cc2Cl)CC1,?,-9,-1,-14,?
CCn1c(NCc2cc(Br)ccc2NS(=O)(=O)c2ccc(C)cc2)nc2ccccc21,-12%,13,5,-82*,1
COc1ccc(NC(=O)CN2CCN(CC(=O)Nc3ccc(OC)cc3)CC2)cc1,-20%,24,-92*,-108*,1
Cc1ccc(Nc2nc(-c3c(C)nc4ncccn34)cs2)cc1,13%,/,-3,-14,/
CC(C)(C)c1ccc(C(=O)NNc2cc(N3CCCCC3)nc(N3CCCCC3)n2)cc1,?,19,6,-13,-3
Cc1cc(N2CCN(S(=O)(=O)c3ccc(Cl)c(Cl)c3)CC2)c2ccccc2n1,-2%,2,?,-113*,-3
O=C(CSC1=NS(=O)(=O)c2cc(Cl)ccc2N1)c1ccc(Cl)cc1,/,11,1,-28,1
C[C@@H]1CN([C@@H](C)CO)C(=O)CCCn2nncc2CO[C@H]1CN(C)C(=O)Nc1cccc2ccccc12,/,/,15,3,/
CCOC(=O)c1nn(-c2ccc(Br)cc2)cc1C(=O)c1cccc2ccccc12,-5%,-4,-4,-104*,-1
COc1cccc(-c2nc(CS(=O)(=O)CC(=O)Nc3c(C)cccc3C)c(C)o2)c1,-1%,6,3,-104*,2
Cc1ccc(NC(=O)CSc2nnc(C)n2CC2CCCO2)cc1 (configuration not stated),0%,1,/,0,-3
CCn1nc(C)cc1C(=O)N1CCCC(Nc2ccc(C(C)C)cc2)C1 (configuration not stated),-4%,-8,24,17,81*
